Key:
Assay in all cases: log2 ratio of Biotin-Ahx-Ub-VS probe labelling (compound/DMSO); higher = less target engagement, active = hit call of the paper (q ≤ 0.05, log2 ratio ≤ -1)
Conditions in all cases: treatment time: 3 h
[1] = compound: CCC1N(CCc2sccc12)C(=O)CCl
In short: (§1)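 HEK293T lysate (495 µg per sample, in Tris/CHAPS/IGEPAL buffer with protease inhibitors) was exposed in triplicate to compound at 50 or 200 µM, or to DMSO, for 3 h, then to Biotin-Ahx-Ub-VS (0.5 µM final) for 1 h. The labelled DUBs were enriched on NeutrAvidin, digested with LysC and trypsin, and analysed by diaPASEF LC-MS/MS. Average base-two log ratios of compound over DMSO came from median-normalised label-free quantities by unpaired t-test. Only proteins with at least 2 unique peptides were used.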

[2] = compound: CN1c2ccccc2C(CS1(=O)=O)NC(=O)CCl
In short: as §1

[3] = compound: Cl.ClCC(=O)N1CCc2ncncc2C1
In short: as §1

[4] = compound: Cl.Cn1ncc2C(CCCc12)NC(=O)CCl
In short: as §1

[5] = compound: ClCC(=O)NC1CCOc2ccccc12
In short: as §1

[6] = compound: ClCC(=O)NC1CCCc2ccccc12
In short: (§2)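 In triplicate, 495 µg portions of HEK293T lysate in Tris/CHAPS/IGEPAL buffer with protease inhibitors received compound across a concentration series or vehicle for 3 h, followed by 1 h with 0.5 µM final Biotin-Ahx-Ub-VS. After NeutrAvidin enrichment and LysC/trypsin digestion, the labelled deubiquitinases were measured by diaPASEF LC-MS/MS and quantified label-free in Spectronaut with global-median normalisation. Each value is an average compound-to-vehicle ratio from an unpaired t-test, expressed as log2 and restricted to proteins having two or more unique peptides.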

[7] = compound: ClCC(=O)N[C@@H]1CCCc2ccccc12
In short: as §2

[8] = compound: ClCC(=O)N[C@H]1CCCc2ccccc12
In short: as §2

[9] = compound: CCC1N(CCc2cc(OC)c(Cl)cc12)C(=O)CCl
In short: as §1

[10] = compound: CCCC1N(CCc2cc(OC)c(OC)cc12)C(=O)CCl
In short: as §1

[11] = compound: CN(Cc1cccc(Br)c1)C(=O)CCl
In short: as §1

[12] = compound: CN(Cc1cccc(OCc2ccccc2C)c1)C(=O)CCl
In short: as §1

[13] = compound: CN(Cc1ccccc1)C(=O)CCl
In short: as §1

[14] = compound: COc1ccc(CN(C)C(=O)CCl)cc1
In short: as §1

[15] = compound: COc1cccc(CN(CCCc2ccccc2)C(=O)CCl)c1
In short: as §1

[16] = compound: ClCC(=O)N1CCc2cc(Cl)c(Cl)cc2C1
In short: as §1

[17] = compound: ClCC(=O)N1CCc2nc(ncc2C1)-c1ccccc1
In short: as §1

[18] = compound: ClCC(=O)N1CCc2nocc2C1
In short: as §1

[19] = compound: ClCC(=O)N1CCc2scc(Br)c2C1
In short: as §1

[20] = compound: ClCC(=O)NC(C1CCCC1)c1cccs1
In short: as §1

Measured: log2 ratio of Biotin-Ahx-Ub-VS probe labelling

PSMD7 (UniProt P51665)
UniProt P51665, sequence (P51665 whole entry): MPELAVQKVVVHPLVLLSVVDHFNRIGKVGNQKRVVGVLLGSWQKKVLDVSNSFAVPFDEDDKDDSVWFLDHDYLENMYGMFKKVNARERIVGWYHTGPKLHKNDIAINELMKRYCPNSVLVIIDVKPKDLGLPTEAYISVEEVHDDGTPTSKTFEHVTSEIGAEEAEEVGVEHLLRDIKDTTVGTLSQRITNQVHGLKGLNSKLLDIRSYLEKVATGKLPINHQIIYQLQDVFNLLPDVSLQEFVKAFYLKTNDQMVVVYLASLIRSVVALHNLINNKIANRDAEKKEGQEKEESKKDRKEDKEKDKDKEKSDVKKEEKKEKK
inactive: [1]; compound concentration: 50uM 0.0196 | [1]; compound concentration: 200uM -0.639 | [2]; compound concentration: 50uM -1.31 | [2]; compound concentration: 200uM 0.533 | [3]; compound concentration: 50uM -3.61 | [3]; compound concentration: 200uM 0.0399 | [4]; compound concentration: 50uM 0.173 | [4]; compound concentration: 200uM 0.483 | [5]; compound concentration: 50uM 1.07 | [5]; compound concentration: 200uM 1 | [6]; compound concentration: 0.78uM -0.113 | [6]; compound concentration: 1.56uM -0.191 | [6]; compound concentration: 3.13uM -0.247 | [6]; compound concentration: 6.25uM -0.311 | [6]; compound concentration: 12.5uM -0.243 | [6]; compound concentration: 25uM -0.439 | [6]; compound concentration: 50uM -0.166 | [6]; compound concentration: 100uM 0.0296 | [6]; compound concentration: 200uM -0.486 | [7]; compound concentration: 0.78uM -0.113 | [7]; compound concentration: 1.56uM 0.319 | [7]; compound concentration: 3.13uM 0.0163 | [7]; compound concentration: 6.25uM -0.0645 | [7]; compound concentration: 12.5uM 0.0151 | [7]; compound concentration: 25uM 0.0566 | [7]; compound concentration: 50uM -0.252 | [7]; compound concentration: 100uM 0.0397 | [7]; compound concentration: 200uM 0.357 | [8]; compound concentration: 0.78uM 0.0931 | [8]; compound concentration: 1.56uM 0.0292 | [8]; compound concentration: 3.13uM 0.0943 | [8]; compound concentration: 6.25uM -0.111 | [8]; compound concentration: 12.5uM -0.00799 | [8]; compound concentration: 25uM -0.0922 | [8]; compound concentration: 50uM 0.0424 | [8]; compound concentration: 100uM -0.132 | [8]; compound concentration: 200uM -0.169 | [9]; compound concentration: 50uM 0.122 | [9]; compound concentration: 200uM 1.79 | [10]; compound concentration: 50uM 0.742 | [10]; compound concentration: 200uM 0.149 | [11]; compound concentration: 50uM -1.92 | [11]; compound concentration: 200uM 0.377 | [12]; compound concentration: 50uM 0.204 | [12]; compound concentration: 200uM -0.694 | [13]; compound concentration: 50uM 0.305 | [13]; compound concentration: 200uM 1.21 | [14]; compound concentration: 50uM -0.346 | [14]; compound concentration: 200uM 2.6 | [15]; compound concentration: 50uM 0.459 | [15]; compound concentration: 200uM 0.335 | [16]; compound concentration: 50uM -1.17 | [16]; compound concentration: 200uM 0.126 | [17]; compound concentration: 50uM -0.153 | [17]; compound concentration: 200uM 0.514 | [18]; compound concentration: 50uM 0.812 | [18]; compound concentration: 200uM 0.83 | [19]; compound concentration: 50uM 0.689 | [19]; compound concentration: 200uM 0.149 | [20]; compound concentration: 50uM 0.0697 | [20]; compound concentration: 200uM 0.463

USP10 (UniProt Q14694)
UniProt Q14694, sequence (Q14694 whole entry): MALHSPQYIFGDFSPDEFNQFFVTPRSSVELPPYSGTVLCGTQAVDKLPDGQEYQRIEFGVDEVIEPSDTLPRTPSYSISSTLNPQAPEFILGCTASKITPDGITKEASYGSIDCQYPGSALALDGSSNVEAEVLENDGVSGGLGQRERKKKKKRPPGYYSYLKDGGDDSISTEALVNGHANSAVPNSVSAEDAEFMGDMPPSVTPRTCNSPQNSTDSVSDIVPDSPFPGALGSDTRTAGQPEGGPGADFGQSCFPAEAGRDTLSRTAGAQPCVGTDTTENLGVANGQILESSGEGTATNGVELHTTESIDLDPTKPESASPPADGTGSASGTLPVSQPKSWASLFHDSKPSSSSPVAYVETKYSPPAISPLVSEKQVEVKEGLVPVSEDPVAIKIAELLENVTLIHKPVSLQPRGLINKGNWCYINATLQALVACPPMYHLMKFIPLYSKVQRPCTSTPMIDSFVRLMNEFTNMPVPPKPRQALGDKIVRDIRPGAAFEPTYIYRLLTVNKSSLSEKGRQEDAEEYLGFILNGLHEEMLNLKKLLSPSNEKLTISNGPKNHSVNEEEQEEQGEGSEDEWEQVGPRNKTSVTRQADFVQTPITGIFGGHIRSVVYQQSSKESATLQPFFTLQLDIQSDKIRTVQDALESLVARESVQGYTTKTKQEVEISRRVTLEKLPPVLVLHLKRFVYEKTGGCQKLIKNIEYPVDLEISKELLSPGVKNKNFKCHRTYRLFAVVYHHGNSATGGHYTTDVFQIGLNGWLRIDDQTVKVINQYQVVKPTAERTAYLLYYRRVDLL
inactive: [1]; compound concentration: 50uM -0.19 | [1]; compound concentration: 200uM -0.0252 | [2]; compound concentration: 50uM -0.181 | [2]; compound concentration: 200uM -0.0808 | [3]; compound concentration: 50uM -0.0803 | [3]; compound concentration: 200uM -0.275 | [4]; compound concentration: 50uM -0.122 | [4]; compound concentration: 200uM 0.147 | [5]; compound concentration: 50uM 0.0122 | [5]; compound concentration: 200uM 0.0383 | [6]; compound concentration: 0.78uM -0.0342 | [6]; compound concentration: 1.56uM -0.0587 | [6]; compound concentration: 3.13uM -0.0649 | [6]; compound concentration: 6.25uM -0.0649 | [6]; compound concentration: 12.5uM -0.132 | [6]; compound concentration: 25uM -0.0689 | [6]; compound concentration: 50uM -0.0491 | [6]; compound concentration: 100uM -0.183 | [6]; compound concentration: 200uM -0.0607 | [7]; compound concentration: 0.78uM -0.0933 | [7]; compound concentration: 1.56uM -0.139 | [7]; compound concentration: 3.13uM -0.0782 | [7]; compound concentration: 6.25uM -0.0824 | [7]; compound concentration: 12.5uM -0.0687 | [7]; compound concentration: 25uM -0.0178 | [7]; compound concentration: 50uM 0.00497 | [7]; compound concentration: 100uM -0.08 | [7]; compound concentration: 200uM -0.0678 | [8]; compound concentration: 0.78uM -0.0203 | [8]; compound concentration: 1.56uM -0.0495 | [8]; compound concentration: 3.13uM -0.0618 | [8]; compound concentration: 6.25uM -0.0539 | [8]; compound concentration: 12.5uM 0.0103 | [8]; compound concentration: 25uM -0.0249 | [8]; compound concentration: 50uM -0.0723 | [8]; compound concentration: 100uM 0.0262 | [8]; compound concentration: 200uM -0.109 | [9]; compound concentration: 50uM -0.0451 | [9]; compound concentration: 200uM -0.029 | [10]; compound concentration: 50uM -0.317 | [10]; compound concentration: 200uM -0.194 | [11]; compound concentration: 50uM -0.146 | [11]; compound concentration: 200uM -0.153 | [12]; compound concentration: 50uM -0.287 | [12]; compound concentration: 200uM -0.0982 | [13]; compound concentration: 50uM -0.177 | [13]; compound concentration: 200uM 0.0371 | [14]; compound concentration: 50uM -0.151 | [14]; compound concentration: 200uM -0.0732 | [15]; compound concentration: 50uM -0.12 | [15]; compound concentration: 200uM 0.0548 | [16]; compound concentration: 50uM -0.188 | [16]; compound concentration: 200uM -0.0346 | [17]; compound concentration: 50uM -0.0484 | [17]; compound concentration: 200uM -0.151 | [18]; compound concentration: 50uM -0.2 | [18]; compound concentration: 200uM -0.136 | [19]; compound concentration: 50uM -0.066 | [19]; compound concentration: 200uM 0.0425 | [20]; compound concentration: 50uM -0.148 | [20]; compound concentration: 200uM 0.0706

OTUD6B (UniProt Q8N6M0)
UniProt Q8N6M0, sequence (Q8N6M0 whole entry): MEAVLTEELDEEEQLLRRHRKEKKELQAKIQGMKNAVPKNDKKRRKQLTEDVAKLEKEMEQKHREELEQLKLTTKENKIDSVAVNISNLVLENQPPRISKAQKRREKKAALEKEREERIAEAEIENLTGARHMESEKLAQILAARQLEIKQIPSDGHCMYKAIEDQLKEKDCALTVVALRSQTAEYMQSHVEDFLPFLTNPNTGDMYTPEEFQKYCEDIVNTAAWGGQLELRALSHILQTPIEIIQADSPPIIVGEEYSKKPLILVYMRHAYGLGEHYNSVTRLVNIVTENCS
inactive: [1]; compound concentration: 50uM -0.125 | [1]; compound concentration: 200uM -0.283 | [2]; compound concentration: 50uM -0.286 | [2]; compound concentration: 200uM -0.251 | [3]; compound concentration: 50uM -0.254 | [3]; compound concentration: 200uM -0.722 | [4]; compound concentration: 50uM 0.122 | [4]; compound concentration: 200uM -0.00452 | [5]; compound concentration: 50uM 0.0287 | [5]; compound concentration: 200uM -0.0666 | [6]; compound concentration: 0.78uM -0.127 | [6]; compound concentration: 1.56uM -0.0797 | [6]; compound concentration: 3.13uM -0.201 | [6]; compound concentration: 6.25uM -0.105 | [6]; compound concentration: 12.5uM -0.198 | [6]; compound concentration: 25uM -0.128 | [6]; compound concentration: 50uM -0.0883 | [6]; compound concentration: 100uM -0.038 | [6]; compound concentration: 200uM -0.209 | [7]; compound concentration: 0.78uM -0.264 | [7]; compound concentration: 1.56uM -0.2 | [7]; compound concentration: 3.13uM -0.167 | [7]; compound concentration: 6.25uM -0.186 | [7]; compound concentration: 12.5uM -0.156 | [7]; compound concentration: 25uM -0.268 | [7]; compound concentration: 50uM -0.175 | [7]; compound concentration: 100uM -0.224 | [7]; compound concentration: 200uM -0.168 | [8]; compound concentration: 0.78uM -0.139 | [8]; compound concentration: 1.56uM -0.177 | [8]; compound concentration: 3.13uM -0.0832 | [8]; compound concentration: 6.25uM -0.0276 | [8]; compound concentration: 12.5uM -0.0686 | [8]; compound concentration: 25uM -0.159 | [8]; compound concentration: 50uM 0.0307 | [8]; compound concentration: 100uM -0.0663 | [8]; compound concentration: 200uM -0.229 | [9]; compound concentration: 50uM 0.0279 | [9]; compound concentration: 200uM -0.78 | [10]; compound concentration: 50uM -0.398 | [10]; compound concentration: 200uM -0.676 | [11]; compound concentration: 50uM -0.133 | [11]; compound concentration: 200uM -0.53 | [12]; compound concentration: 50uM -0.59 | [12]; compound concentration: 200uM -0.817 | [13]; compound concentration: 50uM -0.257 | [13]; compound concentration: 200uM -0.515 | [14]; compound concentration: 50uM -0.181 | [14]; compound concentration: 200uM -0.334 | [15]; compound concentration: 50uM -0.28 | [15]; compound concentration: 200uM -0.784 | [16]; compound concentration: 50uM 0.0579 | [17]; compound concentration: 50uM 0.00143 | [17]; compound concentration: 200uM -0.718 | [18]; compound concentration: 50uM -0.255 | [18]; compound concentration: 200uM -0.521 | [19]; compound concentration: 50uM -0.125 | [20]; compound concentration: 50uM 0.0378 | [20]; compound concentration: 200uM -0.153
active: [16]; compound concentration: 200uM -1.26 | [19]; compound concentration: 200uM -1.1

— the supplement of paper PMC11732987, “Enantioselective OTUD7B fragment discovery through chemoproteomics screening and high-throughput optimisation” (Communications Chemistry, 2025)
